Measured values taken from PubChem BioAssay (NCI).
The panel holds about 83,000 compounds, 20% with a hit somewhere; the sample as a whole holds those more often.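 48-hour exposure, single concentration, 96-well plates; percent growth endpoint where 0 means no net growth. Active: below 10.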 A number with no mark means an inactive call. Calls of active or inactive are those of the source.

Key:
Experiment in all cases: NCI-60 one-dose screen, 48 h (100 = growth as untreated, 0 = no growth, -100 = all killed)
Settings in all cases: 10 µM
RPMI-8226 leukemia = tested on: RPMI-8226 leukemia
OVCAR-8 ovarian = tested on: OVCAR-8 ovarian
OVCAR-5 ovarian = tested on: OVCAR-5 ovarian
OVCAR-4 ovarian = tested on: OVCAR-4 ovarian
SK-OV-3 ovarian = tested on: SK-OV-3 ovarian
HS 578T breast = tested on: HS 578T breast
NCI/ADR-RES ovarian = tested on: NCI/ADR-RES ovarian
T-47D breast = tested on: T-47D breast
BT-549 breast = tested on: BT-549 breast
MDA-MB-435 melanoma = tested on: MDA-MB-435 melanoma
SW-620 colon = tested on: SW-620 colon
MCF7 breast = tested on: MCF7 breast
HCT-116 colon = tested on: HCT-116 colon
HCC-2998 colon = tested on: HCC-2998 colon
KM12 colon = tested on: KM12 colon
OVCAR-3 ovarian = tested on: OVCAR-3 ovarian
IGROV1 ovarian = tested on: IGROV1 ovarian

SMILES | growth (RPMI-8226 leukemia) | growth (OVCAR-8 ovarian) | growth (OVCAR-5 ovarian) | growth (OVCAR-4 ovarian) | growth (SK-OV-3 ovarian) | growth (HS 578T breast) | growth (NCI/ADR-RES ovarian) | growth (T-47D breast) | growth (BT-549 breast) | growth (MDA-MB-435 melanoma) | growth (SW-620 colon) | growth (MCF7 breast) | growth (HCT-116 colon) | growth (HCC-2998 colon) | growth (KM12 colon) | growth (OVCAR-3 ovarian) | growth (IGROV1 ovarian)
Nc1ccc2c(c1)C1(CCC2)NC(=O)NC1=O (configuration not stated) | 98.4% | 100% | 92.8% | 106% | 109% | 103% | 108% | 96.3% | 102% | 102% | 104% | 97.2% | 101% | 115% | 102% |  | 
O=C(Nc1ccc(Cl)c([N+](=O)[O-])c1)Nc1nc2ccccc2s1 | 7.17% (active) | 85.3% | 103% | 67.1% | 84.9% | 103% | 80.9% | 36.8% | 88.3% | 89.4% | 99.4% | 79% | 66.3% | 86.3% | 106% | 79.5% | 
N#Cc1cccc(OCc2nc(N)nc(N)c2-c2ccc(Cl)c(Cl)c2)c1 | 60.1% | 19.3% | 35.6% | 88.3% | 39% | 49.7% | 34.1% |  | 40.1% | 21.3% | 17.9% | 28.5% |  | 29.8% | 25.2% |  | 17.8%
N#CCCN1C/C(=C/c2ccc(Cl)cc2)C(=O)/C(=C/c2ccc(Cl)cc2)C1 | -15.5% (active) | -22% (active) | 4.05% (active) | 8.18% (active) |  | -9.16% (active) | 11.1% | 8.7% (active) | -24.5% (active) | -66.5% (active) | -48.4% (active) | -10.2% (active) | -54.5% (active) | -84.6% (active) |  | -48.6% (active) | -66.7% (active)
Fc1ccc2nc(-c3nc(-c4ccccc4)n4ccccc34)[nH]c2c1 | -25.9% (active) | -58.7% (active) | 55.9% | -71.2% (active) | -43.2% (active) | -5.1% (active) | -13.1% (active) | -0.867% (active) |  | -19.4% (active) | 26.5% |  | -31.2% (active) | 29.2% |  |  | 1.27% (active)
Cc1ccc(-c2nc(/C=C3/C(=O)N(C)c4ccc(F)cc43)c3ccccn23)cc1 | 115% | 99.3% | 106% | 114% | 105% | 107% | 105% | 109% | 99.9% | 111% | 105% | 78.6% | 89.3% | 104% | 101% | 112% | 
N=c1nc(N)ncn1-c1ccccc1 | 97.7% | 99.5% | 95% | 100% | 96.3% | 101% | 102% | 86.5% | 107% | 107% | 107% | 92.4% |  | 101% | 108% |  | 104%
Clc1cccc(-c2nc(-c3cccs3)no2)c1 | 93.7% | 107% | 108% | 65.8% | 106% | 136% | 107% | 66.7% | 111% | 111% | 106% | 36.8% | 92.4% | 32.9% | 92.4% | 104% | 
COc1ccc(/C(=C2\O[C@@H]([C@H]3COC(C)(C)O3)[C@H]3OC(C)(C)O[C@@H]23)c2cc(OC)c(OC)c(OC)c2)cc1O | 63.7% | 68.3% | 95.4% | 99.2% | 38% | -22.2% (active) | 10.1% | 121% |  | -44.7% (active) | 15.4% |  | 54% | 102% | 26.7% | 48% | 
CCCCCCCCN(CCCCCCCC)CCCCCCCCCN1CCCc2cc(OC)ccc21 | 65.9% | 101% | 90.9% | 78.2% | 93.6% | 91.3% | 88.5% | 74.3% | 94.9% | 104% | 99% |  | 75.7% | 93.2% | 104% |  | 101%
CC/C(=N\N=C(/CC)c1ccc(Br)cc1)c1ccc(Br)cc1 | 93.9% | 116% | 92.4% | 93.7% | 100% | 110% | 105% | 83% | 91.1% | 106% | 102% | 90.9% | 78.1% | 99.4% | 99.5% |  | 79.5%
COc1ccc(-c2ccc3cc(C(=O)Nc4ccc(O)c(C(=O)/C=C/c5cc(OC)c(OC)c(OC)c5)c4)ccc3c2)cc1 | 60.2% | 84.9% | 108% | 94.5% | 109% | 102% | 95.4% |  | 102% | 93.4% | 94.2% | 87.3% | 79.2% |  | 104% |  | 89.6%
COc1cc(-c2cc(/C=C3\C(=O)Nc4ccccc43)[nH]n2)cc(OC)c1OC | 24.3% | 40.8% | 77.6% | 42% | 87.5% | 49.6% | 35.2% |  | 34.7% | 38.7% | 60.2% |  | 47.3% | 87.4% | 10.3% |  | 43%
Nc1nc(N)c2c(ccc3nccc32)[nH]1 | 43.2% | 26.2% | 65.2% | 66.1% | 58.8% | 89.5% | 53.1% | 73% | 21% | 34.8% | 29.4% | 54% | 15.1% | 54.4% | 62.4% | 75.5% | 
Cc1cc(N(CCCNc2ccnc3cc(Cl)ccc23)Cc2ccc3c(c2)OCO3)nc(N2CCOCC2)n1 | -29.6% (active) | 31.7% | 77.4% | 23.1% | 90.5% | 34.3% | 46.9% | 0.442% (active) | 12.3% | -13.6% (active) | 11.7% | 31.9% |  | 25.7% | 40.6% |  | 10.9%
CCOC(=O)C(CSC(c1ccccc1)(c1ccccc1)c1ccccc1)NC(=O)C(CSC(c1ccccc1)(c1ccccc1)c1ccccc1)NC(c1ccccc1)(c1ccccc1)c1ccccc1 (configuration not stated) | 105% | 95.6% | 106% | 105% |  | 99.5% | 109% | 108% | 109% | 86.1% | 104% | 95% | 108% | 113% | 111% | 119% | 115%
O=C(Nc1cccc(-n2cc(-c3ccncc3)c(-c3cc(O)cc(Cl)c3)n2)c1)c1cc(C(F)(F)F)cc(C(F)(F)F)c1 | 32.1% | 39.6% | 70.7% | 59.6% | 68.8% | 65.9% | 46.9% | 26.3% | 73.4% | 45.6% | 61% | 23% | 24.5% | 28.9% | 21.2% |  | 73%
CCN1CCC2(CC1)OC(c1ccccc1)C(c1ccccc1)O2 (configuration not stated) | 101% | 106% | 95.4% | 110% | 121% | 115% | 107% | 103% | 110% | 114% | 102% | 99.6% | 95.1% | 113% | 115% |  | 144%
CCN1Cc2c(/C=C/c3ccccc3)nc3ccc(OC)cc3c2N(c2cccc(Cl)c2)C1 | -1.25% (active) | 89.4% | 95.4% | 67.5% | 77.3% |  | 77.4% | 55.1% | 95.2% | 76.1% | 67.4% | 78.5% | 45.8% | 86% | 94.2% | 74.7% | 
Nc1nc(N)c(NC(=O)CNc2ccc(C(=O)O)cc2)c(N)n1 | 98% | 105% | 108% | 104% | 107% |  | 123% | 94.6% | 116% | 105% | 105% | 91.3% | 113% | 107% | 114% |  | 118%
